Assay outcomes: PubChem, several laboratories
Most compounds without a hit are left out; they make up all but 4.3% or so of the library.
NR3A LBD binder: modulates the human NR3A ligand-binding domain; Tm shift relative to glycine control, % at 25 µM; NR3A LBD differential scanning fluorimetry, Tm shift; 0% = protein alone, 100% = glycine-bound protein; AID 1259313; 340,000 tested, 2.5% active;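 active means melting temperature shift of at least 10% of the positive control shift, at one fixed dose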
ADAM10 inh: ADAM10 inhibition, QFRET primary screen | inhibition, % at 7 µM | 370,000 tested, 0.62% active | recombinant ADAM10, EDANS/DABCYL FRET peptide cleavage, 3 h | O14672;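 active means inhibition above a per-campaign cutoff equal to the mean of compounds falling between control-based bounds plus 3 SD, cut at about 20% in these data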;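 further: 0% = DMSO wells while the 100% control is not disclosed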
FAS-TE inh: blocks the thioesterase domain of human fatty acid synthase | P49327 | recombinant FAS-TE, OMFH fluorogenic substrate, fluorescence endpoint | inhibition, % at 15 µM | 360,000 tested, 0.67% active | AID 602261;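 active means compounds whose normalised, plate-corrected inhibition of enzyme fluorescence in the single-dose primary screen is 50% or more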;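 further: 0% = DMSO with enzyme and 100% = substrate without enzyme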
ADAM17 inh: inhibits human ADAM17; 370,000 tested, 0.83% active; inhibition, % at 6.95 µM; recombinant ADAM17, EDANS/DABCYL FRET peptide cleavage; AID 720648;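 active means inhibition above the mean of compounds lying between control limits plus 3 SD, set per campaign, cut at about 8.5% in these data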;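 further: 0% = DMSO-only wells as the low control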
sPLA2-III inh: Blocks human group III sPLA2 activity | Q9NZ20 | QFRET BODIPY PC-A2 liposome hydrolysis, fluorescence | inhibition, % at 12.2 µM | 370,000 tested, 0.56% active | AID 743126;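 active means inhibition above mean plus 3 SD of compounds lying within the high and low control bounds, cut at about 19% in these data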;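 further: 0% = median of test compound wells and 100% = no enzyme DMSO wells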
Target sequence (Q9NZ20 whole entry, looked up): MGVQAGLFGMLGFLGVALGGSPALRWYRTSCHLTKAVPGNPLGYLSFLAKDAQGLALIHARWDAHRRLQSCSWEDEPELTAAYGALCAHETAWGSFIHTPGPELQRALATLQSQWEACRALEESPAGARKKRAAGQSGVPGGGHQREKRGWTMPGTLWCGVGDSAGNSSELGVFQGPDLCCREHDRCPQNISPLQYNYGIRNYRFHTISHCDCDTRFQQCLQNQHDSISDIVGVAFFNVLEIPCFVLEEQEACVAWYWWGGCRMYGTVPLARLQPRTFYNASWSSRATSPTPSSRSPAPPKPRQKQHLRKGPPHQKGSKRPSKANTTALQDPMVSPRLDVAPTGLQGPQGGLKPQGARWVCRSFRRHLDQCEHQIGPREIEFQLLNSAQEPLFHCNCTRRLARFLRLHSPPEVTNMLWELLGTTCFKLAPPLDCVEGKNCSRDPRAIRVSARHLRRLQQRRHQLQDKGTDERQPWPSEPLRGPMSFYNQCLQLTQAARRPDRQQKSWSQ
The depositor's hits bear a star; i = inactive; . = not tested or not shown.

SMILES	NR3A LBD binder	ADAM10 inh	FAS-TE inh	ADAM17 inh	sPLA2-III inh
O=C(CCCC1=NS(=O)(=O)c2ccccc2N1)N1CCN(c2ccccc2Cl)CC1	.	3	.	-1	-12
COc1ccc([C@H]2OC(=O)C[C@@H]2C(=O)N2CCCCC2)cc1OC	.	-1	.	-2	0
Cc1ccc(-n2c(SCc3cccc(F)c3)nnc2-c2cccc(C)c2)cc1	.	0	.	4	2
CCOC(=O)c1c(C)[nH]c(C(=O)OCC(=O)Nc2sccc2C(N)=O)c1C	29*	-9	-1	-3	-14
CN1CCC(=NNC(=O)CSc2ccc(Cl)cc2)CC1	21*	-4	-7	-4	-2
Fc1ccc(-c2ccc(Nc3cccc(F)c3)nn2)cc1	30*	3	2	2	-7
O=C(Nc1ccc(-c2nc3ccccc3[nH]2)cc1)c1ccccc1NS(=O)(=O)c1ccc(F)cc1	30*	i	13	-346	-48
COC(=O)C1CN(Cc2cn(Cc3ccccc3)nn2)CCS(=O)(=O)N1Cc1ccc(Cl)cc1 (configuration not stated)	.	1	.	0	-10
CCCC1CCC2(CC1)CCC2OC(=O)Nc1cc(C)cc(C)c1 (configuration not stated)	.	1	.	-3	-14
Nc1nc(CSC(=S)N2CCN(c3ccccc3)CC2)nc(Nc2ccc(F)cc2)n1	25*	4	18	0	-6
CCOc1ccc(NC(=O)c2sc3nc(C)nc(N4CCOCC4)c3c2C)cc1	16*	4	4	1	-5
COC(=O)[C@]12C[C@H](CC(=O)N3CCOCC3)C(=O)N(Cc3ccco3)C1=C[C@H](C(C)C)O[C@@H]2C1CC1	.	-1	.	-1	3
COc1ccc([C@H]2CC(=O)C=C(c3ccc4[nH]ccc4c3)C2)cc1OC	-7	14	7	5	-32
COc1ccccc1[C@@H]1C(c2cccc(Cl)c2)=NN(c2ccccc2)[C@H]1C(=O)N1CCOC1=O	-2	.	91*	.	.
N#Cc1cccc(NS(=O)(=O)c2ccc(S(=O)(=O)N3CCOCC3)cc2)c1	1	-14	-6	-8	-2
O=[N+]([O-])c1ccc2c(c1)nc1n2CCCCC1	0	2	5	-3	0
CCOC(=O)c1sc(Nc2nc3ccc(OC)cc3s2)cc1C	16*	-400	41	-189	5
S=C(NCCc1ccccc1)Nc1cnc2ccccc2c1	14*	-3	8	-3	-11
CCOc1cccc(/C=N\NC(=O)Cc2cccs2)c1O	.	-24	.	-9	-18
COc1ccc(NC(=O)COC(=O)CCCOc2ccc(Cl)cc2Cl)cc1Cl	31*	15	24	6	-7
O=C(Cc1ccccc1)NC(NC(=S)Nc1cc(Cl)ccc1Cl)C(Cl)(Cl)Cl (configuration not stated)	16*	2	-5	0	-7
COc1ccc(/C=C/C(=O)Nc2ccccc2C(=O)O)cc1	20*	3	-2	-1	-5
Cc1c[nH]c2cccc(-c3ccc(OCc4ccccc4)cc3)c12	.	-3	.	3	-18
CC1=NN(C(N)=S)C(=O)C1N=Nc1ccc(C)c(Br)c1 (configuration not stated)	12*	5	-1	-1	2
O=C(Cc1cn(Cc2cccc(Cl)c2)c2ccccc12)N1CCCCCC1	17*	13	24	4	-72
SMILES	NR3A LBD binder	ADAM10 inh	FAS-TE inh	ADAM17 inh	sPLA2-III inh
COc1ccc(C(C)=O)cc1Cn1c(C)c(C(=O)NCc2cccc(Cl)c2)sc1=O	.	-11	24	2	-1
Cc1ccc(S(=O)(=O)N(C)c2ccc(C(=O)Nc3ccccn3)cc2)cc1	2	9	9	4	-9
CCOc1ccc(/C=C(\C#N)C(=O)NCC2CCCO2)cc1OCC (configuration not stated)	13*	-27	-6	-5	-3
COCCOc1ccc(C(F)(F)F)cc1NC(=O)COC(=O)c1ccc(N2CCCC2=O)cc1	-1	-14	1	-6	2
COC(=O)/C=C1/SC(=NC(=O)c2cccc([N+](=O)[O-])c2)NC1=O	15*	3	3	0	2
COc1cccc(-c2cc(C(=O)Nc3cccc(O)c3)no2)c1	24*	7	11	6	-40
C[C@@H]1ON(C)[C@H]2C[C@H]3c4[nH]c5c(-c6ccccc6F)cccc5c4CCN3C[C@@H]12	.	-33	.	-9	2
O=C(CN1CCN(c2ccccc2)CC1)Nc1ccccc1C(F)(F)F	-4	-1	8	1	5
O=C(Nc1ccc(OCC(F)(F)C(F)F)cc1)c1ccncc1	-1	9	0	4	1
Oc1ccc(N=Nc2ccc3ccccc3c2)cc1	24*	13	24	5	-36
COc1cc(NC(=O)c2cccc(C)c2)ccc1NC(=O)c1cc2ccccc2o1	33*	-15	-3	-3	-3
Cc1ccccc1C(=O)N[C@@H](Cc1cccnc1)C(=O)N1CCC[C@H]1C(=O)NCCc1ccccc1Cl	.	-11	.	-8	9
COc1ccc([C@H]2Oc3cc(O)cc(O)c3C(=O)C2[C@@H]2C(=O)c3c(O)cc(O)cc3O[C@@H]2c2ccc(OC)cc2)cc1 (some centres not stated)	28*	20	.	8	-94
O=C1CCC[C@H]2C[C@H](NCc3ccccc3F)CC[C@]23CCCN13	.	-6	.	-6	-1
O=C(NC1CCCCN(Cc2cccc(C(F)(F)F)c2)C1=O)c1cccc(F)c1 (configuration not stated)	.	3	.	-1	2
CN(Cc1c(C(=O)N/N=C/c2cccc(F)c2)nnn1-c1nonc1N)C1CCCCC1	0	3	-7	-2	0
COc1ccc([N+](=O)[O-])cc1N(CC(=O)NCCSc1ccc(C)cc1)S(C)(=O)=O	0	3	10	0	-9
O=C(NCc1ccco1)c1cccc(Nc2nc3ccc(Br)cc3[nH]2)c1	13*	9	10	3	-12
c1cc2ccn(CC3CC3)c2cc1-c1ccc2ccn(CC3CC3)c2c1	.	-100	.	-32	8
COc1ccccc1-n1c(Cc2cccc3ccccc23)nnc1SCC(=O)O	.	3	.	0	3
S=C(NCCSCc1ccc(Cl)cc1)Nc1ccccc1	12*	4	21	2	5
Cc1ccc(NS(=O)(=O)c2cc([N+](=O)[O-])ccc2NNC(=S)Nc2cccc(Cl)c2)c(C)c1	-11	.	52*	.	.
CCOc1ccc(NC(=O)c2ccccc2NC(=O)CNC2CCCC(C)C2C)cc1 (configuration not stated)	13*	5	16	0	-7
COc1ccccc1NC(=O)C(C)OC(=O)CCC1CCCCC1 (configuration not stated)	11*	-3	24	2	-7
N#C/C(=C\c1ccc([N+](=O)[O-])o1)c1nc2ccccc2[nH]1	22*	-5	.	-3	4
CCOc1ccc(NC(=O)CN2CCCN(c3ccc(OC)cc3)CC2)cc1	.	-1	.	2	9
CN=C1S/C(=C/c2cn(CC(=O)OC)c3ccccc23)C(=O)N1C	12*	-3	4	-1	14
COC(=O)c1cnn(-c2ccc(C)c(C)c2)c1-n1cccc1	11*	-4	9	-4	-3
C=CCN(CC#Cc1ccc(OC)cc1)CC=C	.	-4	.	-1	4
